Bioassay records (PubChem BioAssay)
The list is not random: actives were taken first. Their share in the collection is about 18%.
TDP1 inh – inhibitors of human tyrosyl-DNA phosphodiesterase TDP1; Q9NUW8; recombinant TDP1, AlphaScreen DNA substrate cleavage; Potency, µM (titrated, usually from 130 µM), for the others: top-dose activity change, negative = inhibition, usual class: inhibitors; actives 0.28% (n = 350,000); AID 485290; also: potency is read from the fitted curve at half-maximal effect; % is scaled to controls: 0 for no effect and ±100 for the full control effect; nearly all actives have a fitted effect of over 40% in size
Target sequence (Q9NUW8 whole entry, looked up): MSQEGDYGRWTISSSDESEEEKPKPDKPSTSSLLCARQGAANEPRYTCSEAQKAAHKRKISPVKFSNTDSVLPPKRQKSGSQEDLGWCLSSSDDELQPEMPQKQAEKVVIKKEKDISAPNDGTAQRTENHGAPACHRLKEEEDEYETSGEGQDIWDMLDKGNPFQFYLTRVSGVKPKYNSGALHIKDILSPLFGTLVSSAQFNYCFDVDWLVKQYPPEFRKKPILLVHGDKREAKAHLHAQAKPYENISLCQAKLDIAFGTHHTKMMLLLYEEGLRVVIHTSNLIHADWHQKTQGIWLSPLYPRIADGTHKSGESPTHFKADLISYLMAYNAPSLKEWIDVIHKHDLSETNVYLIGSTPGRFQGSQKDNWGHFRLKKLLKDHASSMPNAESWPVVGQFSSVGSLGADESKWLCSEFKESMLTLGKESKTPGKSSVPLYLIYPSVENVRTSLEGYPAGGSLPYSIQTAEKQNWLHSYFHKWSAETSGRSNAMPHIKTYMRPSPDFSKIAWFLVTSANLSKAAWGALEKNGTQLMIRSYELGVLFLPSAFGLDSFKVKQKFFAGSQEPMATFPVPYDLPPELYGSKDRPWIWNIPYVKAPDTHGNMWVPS
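Compounds were preincubated with Tdp1 (1 nM final) for 15 min at room temperature before substrate (15 nM final) started a 5 min reaction; beads (10 ug/ml final) were then added for 10 min before AlphaScreen detection.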
TDP1 cell CPT – growth inhibition of DT40 Tdp1-/-;hTDP1 cells with camptothecin (screen for TDP1 inhibitors); chicken DT40 Tdp1-/-;hTDP1 cells + 20 nM CPT, ATP luminescence, 48 h; Potency, µM (series often up to 46.2 µM), inactives show at the top dose activity change, negative = growth inhibition, most hits filed as inhibitors; actives 12% (n = 420,000); also: potency is read from the fitted curve at half-maximal effect; % is scaled to controls: 0 for no effect and ±100 for the full control effect; nearly all actives have a fitted effect of over 55% in size
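Cell growth measured by CellTiter-Glo luminescence after a minimum 48 h, 37 C compound exposure with 20 nM CPT in Tdp1-knockout DT40 cells stably expressing hTDP1, seeded 400/well; qHTS titration format.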
IL1B secr inh – inhibitors of inflammasome signaling (IL-1 beta secretion); THP-1 LPS/ATP IL-1B secretion, AlphaLISA, 16 h; hits give low values; activity change, % at 57.5 µM; actives 4.7% (n = 360,000); in the data active = activity change below about -50%; inconclusive = mostly about -30% to -49%; also: % is scaled to controls: 0 for no effect and ±100 for the full control effect
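THP-1 cells pretreated 1 hr with compounds (up to 57.5 uM final), then stimulated with LPS (250 ng/mL final) plus ATP (1.25 mM final); secreted IL-1B measured by AlphaLISA after 16 hr, decreased signal indicating inhibition.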
DT40 TDP1 no CPT – qHTS for Inhibitors of human tyrosyl-DNA phosphodiesterase 1 (TDP1): qHTS in cells in absence of CPT; DT40 Tdp1-/- hTDP1 cells, no CPT, ATP luminescence, 48 h; Potency, µM (top dose mostly 46.2 µM), without a hit: top-dose activity change, negative = growth inhibition, hits mostly inhibitors; actives 15% (n = 420,000); AID 686978, 2013; also: potency is read from the fitted curve at half-maximal effect; % is scaled to controls: 0 for no effect and ±100 for the full control effect; nearly all actives have a fitted effect of over 55% in size
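Chicken DT40 Tdp1-/- cells stably complemented with human TDP1 were seeded at 400 cells/well with DMSO in place of 20 nM camptothecin. After compound pinning, cells grew at least 48 hr at 37 °C; viability read by CellTiter-Glo luminescence.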
HepG2 viability – counter-screen for TGF-b inhibitors: cytotoxicity in HepG2 cells | HepG2 CAGA-GFP viability, ATP luminescence, 18 h | Potency, µM (top dose mostly 46.1 µM), without a hit: top-dose activity change, negative = cytotoxicity, actives largely listed as cytotoxic | actives 0.76% (n = 410,000) | AID 588856; also: potency is read from the fitted curve at half-maximal effect
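HepG2 CAGA-GFP cells (1000/well, DMEM with 1% FBS) received compound, then TGF-beta at 500 pg/mL final, and were incubated 18 hours at 37 degrees C. Viability was read by CellTiter-Glo luminescence. Media-only wells were set as complete cell-killing and DMSO as no toxicity.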
TGFb SMAD3 inh – TGF-b pathway inhibition; HepG2 CAGA-GFP TGF-b/SMAD3 reporter, GFP fluorescence, 18 h; TGF-beta stimulated, 500 pg/mL final; Potency, µM (doses to about 46.1 µM), without a hit: top-dose activity, negative = inhibition, most hits filed as inhibitors; actives 1.2% (n = 410,000); also: potency is read from the fitted curve at half-maximal effect; % is scaled to controls: 0 for no effect and ±100 for the full control effect; nearly all actives have a fitted effect of over 65% in size
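HEPG2 CAGA-GFP, 1000 cells/well; 2 h settle, 37 C; cpd via pin tool; TGF-b 500 pg/mL final; 18 h, 37 C; GFP imaging ex488/em500-530; %Activity normalised to -TGF-b and +DMSO controls; CRC fit, curve class.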
Numbers without * were called inactive; ? = inconclusive; . = no result given; [ ] = remark or other dose. Unless noted, calls follow the shape of the dose curve; as a rule, active = well fitted curve in the direction sought with a large enough effect; inconclusive = small, poorly fitted or top-dose-only effect, or another doubt; inactive = no such curve, though single readings can be large; an effect the other way counts as inactive or inconclusive.

SMILES	TDP1 inh	TDP1 cell CPT	IL1B secr inh	DT40 TDP1 no CPT	HepG2 viability	TGFb SMAD3 inh
CC(C)CCNC(=O)c1c(N)n(CC2CCCO2)c2nc3ccccc3nc12 (stereo unspecified)	-2%	26µM*	?	29µM*	-94%	?
CCOc1ccc(CCNC(=O)c2cc3c(-c4ccc(OC)c(OC)c4)nn(C)c3s2)cc1OCC	2%	4.1µM*	.	3.7µM*	-20%	8%
CC(C)c1ccc(Oc2cccc3c2S(=O)(=O)N(C2CCCC2)CC(COCc2ccccc2)O3)cc1 (stereo unspecified)	.	10µM*	-24	9.2µM*	-21%	6%
Cc1ccccc1-c1ccc2c(c1)C1c3c(-c4ccccc4)nnn3-c3ccccc3C(=O)N1CC2 (stereo unspecified)	.	21µM*	51	29µM*	-5%	-27%
COC(=O)[C@@]1(Cc2ccccc2)[C@H]2C(=O)N(Cc3ccccc3)C(=O)[C@H]2[C@H]2CN=C(SCc3ccc(C#N)cc3)N21	1%[56.1 µM]	?	19	?	-12%	-51%
CC[C@]1(C(=O)OC)[C@H]2C(=O)N(Cc3ccccc3)C(=O)[C@H]2[C@H]2CN=C(SCc3ccc(C)cc3)N21	0%[56.1 µM]	?	19	18µM*	-28%	?
COc1ccc(N2CCN(CCc3ccncc3)CC2)cc1	0%	6%	-11	-5%	7%	29%
O=C(N[C@@H]1N=C(c2ccccc2F)c2cccc3c2N(CC3)C1=O)c1cc2ccccc2[nH]1	.	-15%	.	?	.	.
Cc1ccc(Cl)cc1Nc1nn2c(=O)c3ccc(C(=O)NCc4cccs4)cc3nc2s1	-10%	15µM*	.	16µM*	-25%	8%
CC(=O)O[C@@]12CO[C@@H]1C[C@H](OC1OCC(O)C(O)C1O)[C@@]1(C)C(=O)[C@H](O)C3=C(C)[C@@H](OC(=O)[C@H](O)[C@@H](NC(=O)c4ccccc4)c4ccccc4)C[C@@](O)([C@@H](OC(=O)c4ccccc4)C12)C3(C)C (stereo partly specified)	.	1.2µM*	11	1µM*	4%	22%
NP(=O)(Oc1ccccc1)c1ccccc1 (stereo unspecified)	.	8%	21	-4%	-17%	-25%
O=C(COc1ccccc1Cl)N1CCN(CCc2ccncc2)CC1	5%	-10%	.	-19%	-90%	-6%
COC(=O)C1=C(c2cccc(OCc3ccccc3)c2)C[C@@H]2CC[C@H]1N2C(=O)NCc1ccc(F)cc1	0%	?	-28	?	0%	?
N[C@H]1C[C@H]1c1ccccc1	-4%[21 µM]	.	.	.	.	.
c1cnc(N2CCCC3(CCNCC3)C2)nc1	.	-2%	.	-24%	.	.
Fc1cccc(CNCCc2c[nH]c3ccccc23)c1	3%	?	?	?	-36%	-4%
C=CCOCC1CO1 (stereo unspecified)	10%	.	.	.	.	.
O=C(Cc1c(-c2ccccc2)nc2ccc(Br)cn12)N1CCCC1	.	-27%	39	?	.	.
